These results are taken from the supplement of paper PMC10338343.

Experiment [1] deals with MILI (PIWIL2) piRISC loaded with L1MC piRNA (26 nt). The experiment is described as follows: pre-steady-state target cleavage rate (min^-1); guide: L1MC piRNA 5'p-UAACUAAAUACUAUGCAAGCUGUAGG; higher = faster piRNA-guided slicing of the target. The procedure, abridged:
(§1)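 The pre-steady-state cleavage rate was obtained by Cleave-'n-Seq with a burst-and-steady-state fit. A transcribed, DNA-blocked target RNA library (0.1 nM) was mixed with 1 nM active affinity-purified piRISC carrying one synthetic guide, with or without 500 nM GTSF1 partner protein, in HEPES–potassium acetate buffer at 33 °C for 0–8 or 0–960 min. Uncleaved targets were sequenced and normalised to depth and to weakly complementary targets, with three trials pooled and k3 capped at 0.0001 min^-1.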

Experiment [2] relates to EfPiwi piRISC loaded with L1MC piRNA (26 nt). The experiment is described as follows: pre-steady-state target cleavage rate (min^-1); auxiliary factor: 500 nM Ephydatia muelleri Gtsf1; guide: L1MC piRNA 5'p-UAACUAAAUACUAUGCAAGCUGUAGG; MIWI and MILI are mouse PIWI proteins and EfPiwi is from a freshwater sponge; tags in brackets are library labels; higher = faster piRNA-guided slicing of the target. The procedure, abridged: as §1
Where [3] appears, read: auxiliary factor: 500 nM mouse GTSF1.
Setting [4] is: auxiliary factor: none (no GTSF1).

± gives the standard deviation.

On to UCCUGCUACAGCUUGCAUAGUAUUAGUUA, for which the “pre-steady-state target cleavage rate” value worked out at 0.222 ± 0.026 in experiment [1] (setting [3]), 0.0027 ± 0.0027 in experiment [1] (setting [4]) and 0.00404 ± 0.0022 in experiment [2].

Consider UCCUCCUACAGCUUGCAUAGUAUUUACUUA, for which the “pre-steady-state target cleavage rate” value in experiment [1] (setting [3]) was 0.206 ± 0.039; in experiment [1] (setting [4]), 0.00429 ± 0.0025; in experiment [2], 0.0042 ± 0.0034.

For UCCUGCUACAGCUUCCUUAGUAUUUAGUUA, the “pre-steady-state target cleavage rate” value in experiment [1] (setting [3]) came to 0.251 ± 0.025; in experiment [1] (setting [4]), 0.00547 ± 0.0019; in experiment [2], 0.00425 ± 0.0019.

As to UCCUGGUACCAGCUUGCAUAGUAUUUAGUUA, the “pre-steady-state target cleavage rate” value was determined as 0.276 ± 0.043 in experiment [1] (setting [3]), 0.00866 ± 0.0047 in experiment [1] (setting [4]) and 0.0109 ± 0.0044 in experiment [2].

Consider UCCUGCUAGAGCUUGCAAAGUAUUUAGUUA, for which the figures for the “pre-steady-state target cleavage rate” value in experiment [1] (setting [3]), in experiment [1] (setting [4]) and in experiment [2] were 0.112 ± 0.012, 0.00382 ± 0.0021 and 0.00607 ± 0.0018, respectively.

In the case of UCCUCAUACAGCUUGCAUAGUAUUUAGUUA, the “pre-steady-state target cleavage rate” value in experiment [1] (setting [3]) was determined as 0.319 ± 0.015; in experiment [1] (setting [4]), 0.0105 ± 0.0029; in experiment [2] it was 0.234 ± 0.064.

Take UCCUGCUACAGCAUGGAUAGUAUUUAGUUA: the “pre-steady-state target cleavage rate” value in experiment [1] (setting [3]) came to 0.257 ± 0.021; in experiment [1] (setting [4]) it was 0.00639 ± 0.0031; in experiment [2], 0.00804 ± 0.0023.

Consider UCCUGGAUCAGCUUGCAUUGUAAUUAGUUA, for which the “pre-steady-state target cleavage rate” value in experiment [1] (setting [3]) stood at 0.097 ± 0.011; in experiment [1] (setting [4]), 0.00466 ± 0.0022; in experiment [2], 0.00179 ± 0.0017.

For the sequence UCCUGGUACAGCUUGCAUAGUAUUUGAGUUA, the “pre-steady-state target cleavage rate” value amounted to 0.178 ± 0.034 in experiment [1] (setting [3]), 0.00534 ± 0.0027 in experiment [1] (setting [4]) and 0.00306 ± 0.0023 in experiment [2].

For the sequence UCCUGGUACAGCAUGCAUAGUAUUUAGUAA, the “pre-steady-state target cleavage rate” value in experiment [1] (setting [3]) was determined as 0.163 ± 0.02; in experiment [1] (setting [4]) it was 0.00467 ± 0.0031; in experiment [2], 0.00753 ± 0.0032.
